Bioassay records (PubChem BioAssay)
An excerpt weighted towards active compounds, which were near 2.4% of everything screened.
Pol beta inh: blocks human DNA polymerase beta activity. P06746. Pol beta primer extension/strand displacement, fluorescence kinetic. Potency, µM (highest dose often 114 µM), most hits filed as inhibitors. 340,000 compounds, 1.3% hits. AID 485314
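Human Pol beta at 10 nM; strand-displacement substrate 50 nM final. Compound exposure 15 min at room temperature before start, reaction 10 min at room temperature.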
POLH inh: DNA polymerase eta (human) inhibition; Q9Y253; recombinant Pol eta, fluorescent DNA replication assay; Potency, µM (highest dose often 114 µM), hits mostly inhibitors; 390,000 compounds, 1.2% hits; AID 588591
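Pol eta (10 nM) was preincubated with compounds for 15 min at room temperature, after which fluorescent replication substrate (50 nM final) was added to start the reaction. Fluorescence was read kinetically at 0 and 10 min.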
FEN1 inh: inhibitors of human flap endonuclease 1; Recombinant FEN1 flap cleavage, fluorescence, 15 min; 390,000 compounds, 0.35% hits; Potency, µM (series often up to 114 µM), usual class: inhibitors; P39748; note: nearly all actives have a fitted effect of over 65% in size
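In this screen, 50 nM flap DNA substrate was added to 10 nM FEN1 pretreated with compound for 15 min at room temperature; cleavage was followed with reads at 0 and 15 min, and Hill fitting gave concentration–response parameters.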
POLI inh: inhibitors of human DNA polymerase iota; Q9UNA4; Pol iota fluorescent replication assay, 10 min; Potency, µM (titrated, usually from 115 µM), hits mostly inhibitors; 390,000 compounds, 1% hits
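Pol iota at 10 nM preincubated 15 min with compounds at room temperature; reaction started with fluorescent substrate, 50 nM final. Fluorescence read kinetically at 0 and 10 min; buffer-only wells as negative control.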
TDP1 block: blocks human tyrosyl-DNA phosphodiesterase 1. Q9NUW8. recombinant TDP1, AlphaScreen DNA substrate cleavage. Potency, µM (highest dose often 130 µM), usual class: inhibitors. 350,000 compounds, 0.28% hits; note: nearly all actives have a fitted effect of over 40% in size
Target sequence (Q9NUW8 whole entry, looked up): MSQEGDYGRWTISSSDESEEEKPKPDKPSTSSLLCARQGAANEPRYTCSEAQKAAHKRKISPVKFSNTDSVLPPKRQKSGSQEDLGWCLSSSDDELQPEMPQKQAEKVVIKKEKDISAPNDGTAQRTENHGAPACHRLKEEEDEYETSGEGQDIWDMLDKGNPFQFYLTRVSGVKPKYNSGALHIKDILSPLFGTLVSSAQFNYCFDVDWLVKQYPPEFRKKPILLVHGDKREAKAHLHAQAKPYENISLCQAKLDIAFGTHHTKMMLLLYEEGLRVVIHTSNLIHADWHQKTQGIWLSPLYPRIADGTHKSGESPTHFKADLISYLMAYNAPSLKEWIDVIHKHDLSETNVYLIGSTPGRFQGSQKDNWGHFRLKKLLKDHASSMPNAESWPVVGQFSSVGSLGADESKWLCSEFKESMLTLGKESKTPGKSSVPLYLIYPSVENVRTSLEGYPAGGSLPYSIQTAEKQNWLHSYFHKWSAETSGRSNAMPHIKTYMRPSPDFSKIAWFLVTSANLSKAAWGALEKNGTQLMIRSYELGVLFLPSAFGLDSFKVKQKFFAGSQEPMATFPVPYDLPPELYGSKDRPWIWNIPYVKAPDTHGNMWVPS
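Enzyme-compound mixtures sat 15 min at room temperature, followed by a 5 min reaction with 15 nM final substrate and 10 min with AlphaScreen beads. Recombinant human Tdp1 was used at 1 nM final.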
POLK inh: DNA polymerase kappa (human) inhibition; purified Pol kappa, fluorescent DNA synthesis assay, 10 min; Potency, µM (highest dose often 107 µM), usual class: inhibitors; 400,000 compounds, 0.53% hits; AID 588579
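Kinetic fluorescence readout at 0 and 10 min followed reaction start with substrate at 50 nM final. Beforehand, enzyme (10 nM Pol kappa) stood 15 min with compound at room temperature; buffer-only wells were negative controls.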
A number is an active result; i = inactive; ? = inconclusive; nt = no result shown; ! = not active in a repeat; [ ] = dose if it differs, or a comment. Calls come from the whole dose curve; as a rule, active = well fitted curve in the direction sought with a large enough effect; inconclusive = small, poorly fitted or top-dose-only effect, or another doubt; inactive = no such curve, though single readings can be large; an effect the other way counts as inactive or inconclusive.

SMILES | Pol beta inh | POLH inh | FEN1 inh | POLI inh | TDP1 block | POLK inh
O=C(COC(=O)c1cccc(OC(F)F)c1)Nc1ncccn1 | nt | ? | i | i | 45µM | i
O=Cc1ccc(O)cc1O | i | i | i | i | nt | i
Cc1nn(CCc2nc(-c3ccco3)cs2)c2[nH]c(=O)cc(C(F)(F)F)c12 | 22µM | 32µM | ? | 13µM | ? | 35µM
Cc1ccccc1-c1cncnc1N(C)Cc1ccco1 | nt | nt | nt | nt | 22µM | ?
NC(=O)c1ccc([N+](=O)[O-])cc1Cl | nt | nt | nt | nt | i | i
COc1ccc(Cl)cc1C(=O)Nc1nc2ccccc2[nH]1 | 45µM | i | i | 79µM | nt | i
COc1ccc(-c2coc3cc(O)ccc3c2=O)cc1O | 25µM | i | i | ? | i | ?
O=C(NCCn1cc(SCc2ccc(Br)cc2)c2ccccc21)c1cccs1 | i | i | i | i | i | i
CCN1C(C)=C(C(=O)OC)C(c2ccccc2)N2C(=O)[C@](O)(C(=O)OC)C(c3ccccc3)C(C(C)=O)=C12 (some centres not stated) | nt | nt | nt | nt | i[21 µM] | nt
O=C(Nc1ccc(F)c(F)c1)c1cnn2c1NC(=C1CC1)C=C2C(F)(F)F | nt | nt | i | i | nt | i
O=C(COC(=O)c1cc(-c2cccc3ccccc23)nc2ccccc12)NC1CCS(=O)(=O)C1 (configuration not stated) | 50.1µM | i | ? | ? | i | i
COc1ccc(C(=O)/C=C/c2cc(C(=O)O)cc3c2OCOC3)c(O)c1 | ? | 50.1µM | i | ? | i | i
O=C(C[N+]12CN3CN(CN(C3)C1)C2)c1ccc(Br)cc1 | nt | nt | i | i | nt | i
Nc1ccccc1S(=O)(=O)Nc1cccc2cccnc12 | nt | nt | nt | nt | i | i
O=C(COc1ccccc1C(=O)OCC(=O)N1CCOCC1)Nc1ccc(Br)cc1 | nt | nt | i | ? | nt | i
Cc1cc(-c2ccccc2)[nH]c(=O)c1C#N | i | i | i | i | i | i
COc1cc(OC)c(NC(=O)C2CCCN(c3ncnc4c3nc3n4CCCCC3)C2)cc1Cl (configuration not stated) | i | i | i | i | i | i
COc1ccccc1/C=C/C=N/NC(=O)Cc1cccn1C | i | ? | i | 50µM | i | i
N#Cc1c(-c2ccccc2)cc(-c2ccco2)c(C#N)c1N | 39.8µM | nt | nt | nt | i | nt
O=C(NC(=S)Nc1ccc(NC(=O)c2ccco2)cc1)c1ccccc1 | i | i | i | 89µM | i | i
O=[N+]([O-])c1ccc(N=Nc2c(Cl)cc(O)cc2Cl)cc1 | i | i | i | i | i | i
CC/C=C\C/C=C\C/C=C\C/C=C\C/C=C\C/C=C\CCC(=O)NCC(=O)O | nt | nt | nt | nt | i | nt
COc1ccc(-c2cc(C(=O)Oc3ccccc3)c3cc(C)ccc3n2)cc1 | i | i | i | i | i[12.3 µM] | i
N[C@@H](CSS(=O)(=O)O)C(=O)O | nt | nt | nt | nt | 39.8µM! | i[19.4 µM]
O=C(Nc1cccc(Nc2ccccc2)c1)c1cnn2c1NC(=C1CC1)C=C2C(F)F | nt | nt | i | i | nt | i
SMILES | Pol beta inh | POLH inh | FEN1 inh | POLI inh | TDP1 block | POLK inh
COc1cc2c(cc1OC)C(c1ccc(N)cc1)=NNC(=O)C2 | nt | nt | nt | nt | i | i[19.4 µM]
Cn1nc(-c2ccc(Cl)cc2)c2cc(C(=O)NCCCN3CCCC3)sc21 | 50.1µM | i | 31.6µM | ? | i | i
COC(=O)c1c(C)nc(C)c(C(=O)OC)c1-c1ccccc1[N+](=O)[O-] | nt | nt | nt | nt | i | i
CCCOc1ccc(NC(=O)CC2C(=O)N(c3ccc(C)cc3)C(=O)N2C(C)C)cc1 (configuration not stated) | i | i | i | i | i | i
CC(C)(C)n1ncc2c(=O)n(Cc3ccccc3C#N)cnc21 | nt | nt | i | i | nt | i
Nc1c(S(=O)(=O)O)cc(NC(=O)c2ccccc2)c2c1C(=O)c1ccccc1C2=O | 22µM | 18µM | ? | ? | nt | i
Cc1nnc(SCC(=O)N2N=C(c3ccc(Cl)cc3)CC2c2ccco2)[nH]c1=O (configuration not stated) | 20µM | ? | ? | ? | i | 50µM
C[n+]1c(/C=C/c2ccc(O)cc2)ccc2ccccc21 | 16µM | i | ? | ? | nt | i
Cc1ccc2c(/C=C/c3ccc(N(C)C)cc3)c(C)cnc2c1 | nt | nt | i | ? | nt | i
O=C(Nc1ccc(Br)cc1)c1ccccc1Br | i | i | i | i | i | i
NC(=O)N/N=C/c1ccc([N+](=O)[O-])o1 | nt | i | i | i | i | i
COc1ccccc1/C=c1/[nH]c(=O)/c(=C\c2ccccc2OC)[nH]c1=O | nt | nt | i | i | nt | i
O=C(c1cnccn1)N1CCC2(CC1)CN(C(c1ccccc1)c1ccccc1)C2 | nt | nt | nt | nt | nt | i
CS(=O)(=O)Nc1ccc(-c2ccc(/C=C3\SC(N)=NC3=O)o2)cc1 | 40µM | ? | i | ? | nt | i
COc1cc(N2C(=O)C=CC2=O)ccc1N1C(=O)C=CC1=O | nt | 25.1µM | 50.1µM | 39.8µM | nt | 39.8µM
COc1cc(/C=C(\C#N)C(=O)Nc2ccccc2)ccc1OCCN1CCOCC1 | i | i | i | i | i | i
CN(C)c1cccc2c1c(NS(=O)(=O)c1cn(C)cn1)nn2C | i | i | i | 39.8µM | i | i
O=C(O)Cn1cc(/C=c2/sc3nc4ccccc4n3c2=O)c2ccccc21 | i | 79µM | ? | i | ? | ?
COc1ccc(-c2coc3c(C)c4oc(=O)c(CCC(=O)O)c(C)c4cc23)cc1 | ? | 50.1µM | i | ? | nt | i
Cc1ccccc1NC(=O)C(=Cc1ccc(C(=O)O)cc1)C(=O)Nc1ccccc1C | i | 56.2µM | i | ? | i | i
Cc1ccc(CCC(=O)Nc2ccc(S(N)(=O)=O)cc2)o1 | i | 14.1µM | i | i | i | i
O=C(CCCC(=O)c1ccccc1)NCCc1ccccc1 | i | i | i | i | nt | i
COc1ccccc1CCNC(=O)c1ccc2nc[nH]c2c1 | 44.7µM | ? | i | i | ? | i
CCn1c(CSc2nnc(-c3ccncc3)n2C)nc2cc(C(=O)O)ccc21 | i | i | ? | 25.1µM | i | i
CC(NC(=O)C1CCN(C(=O)N2CCOc3ccc(Cl)cc32)CC1)c1ccccc1 (configuration not stated) | i | i | i | i | i | i
COc1cccc(CN(C(=O)c2ccco2)C2CCS(=O)(=O)C2)c1 (configuration not stated) | i | i | i | i | i | i
COC(=O)c1c(NC(=O)CN2C(=O)NC3(CCC(C)CC3)C2=O)sc2c1CCC2 (configuration not stated) | nt | i | i | ? | i | i
COCCn1cnnc1SCC(=O)Nc1sc2c(c1C#N)CCC2 | nt | ? | i | ? | i | i
CCCC[C@@H](C)/C=C(C)/C=C(\C)C(=O)NC1=C[C@@](O)(/C=C/C=C/C=C/C(=O)NC2=C(O)CCC2=O)[C@@H]2O[C@@H]2C1=O | nt | nt | nt | nt | i | 26.7µM
